Measured values published in PubChem BioAssay (NCATS).
Results filed as inconclusive are left out. Calls of active or inactive are those of the source. Unless noted, the call rests on the fitted dose curve; in most records, active means well fitted curve in the direction sought with a large enough effect; inconclusive means small, poorly fitted or top-dose-only effect, or another doubt; inactive means no such curve, though single readings can be large; an effect the other way counts as inactive or inconclusive.

Tests used:
[1] = qHTS Assay for Identification of Small Molecule Agonists for Thrombopoietin (TPO) Signaling Pathway (AID 917)
Outline: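 First, Ba/F3 cells with human TPO receptor were held overnight without IL-3. Next, compounds and TPO (26 pM final) were added. After 24 hrs at 37 C, luciferase detection reagent was added and luminescence measured following 10 min at room temperature.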

[2] = target: Muscarinic acetylcholine receptor M1 (Rattus norvegicus) (UniProt P08482); test: qHTS Assay for Antagonists of Acetylcholine Muscarinic M1 Receptor: Measurement of IP-One Response (AID 944); further: nearly all actives have a fitted effect of over 75% in size
Outline: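 Antagonist mode with rat M1 receptor transfected into CHO cells. Compound is added first for 10 min, carbachol at its EC80 follows for 30 min, and lysis reagents then allow TR-FRET detection of accumulated IP1.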

[3] = target: Pyruvate kinase (Leishmania mexicana) (UniProt Q27686); test: qHTS Validation Assay for Inhibitors of Leishmania Mexicana Pyruvate Kinase (AID 945)
Outline: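 Luminescent ATP detection (PKLight) after a 1 h room-temperature reaction of 0.2 nM LmPYK E451W mutant with 0.5 mM PEP and 0.1 mM ADP at pH 7.2. Activity is normalized to DMSO-only control wells.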

[4] = target: Pyruvate kinase PKM (Homo sapiens) (UniProt P14618); test: qHTS Assay for Activators of Human Muscle Pyruvate Kinase (AID 954; active means well fitted curve in the direction sought with a large enough effect, not every such curve was filed as active)
Outline: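 ATP production by PKM2 detected via luciferase luminescence after 1 h room-temperature reaction (0.1 nM enzyme, PEP at Km 0.5 mM, ADP 0.1 mM, pH 7.2 imidazole buffer). Inhibition scaled to no-enzyme control; activation referenced to 0.3 nM enzyme wells.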

[5] = Cell Viability - LYMP2-001 (AID 921); further: series mostly up to about 92 µM; nearly all actives have a fitted effect of over 70% in size
Outline: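 Human lymphoblastoid cells (Coriell), 2500 per well, were preincubated 5 hr at 37 C, then exposed to compounds in complete medium for 24 hr at 37 C. Cellular ATP was read by CellTiter-Glo luminescence; AC50 from Hill fits of concentration-response data.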

[6] = MultiTox-Fluor Cytotoxicity Assay - LYMP1-001 - Dead Cells (AID 946)
Outline: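 Cytotoxicity as increased dead-cell protease fluorescence (bis-AAF-R110, 485/520 nm), read 60 min after MultiTox-Fluor reagent. Human lymphoblastoid line exposed 16 h; Hill-fitted AC50, with DMSO as 0% and 15 uM tetraoctylammonium bromide as 100%.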

[7] = MultiTox-Fluor Cytotoxicity Assay - LYMP1-001 - Live Cells (AID 947)
[8] = Cell Viability - LYMP1-002 - Assay at 16 hr (AID 948)
Outline: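 Human lymphoblastoid cells (LYMP1-002), 2500/well, were preincubated 5 hr at 37 C, then exposed to compounds for 16 hr at 37 C in complete medium. Cellular ATP was read by CellTiter-Glo luminescence after 30 min at room temperature; AC50 from Hill fits.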

[9] = MultiTox-Fluor Cytotoxicity Assay - LYMP1-002 - Live Cells (AID 955)
Outline: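 Cells were seeded at 2500 per well and incubated 5 hr. Compounds were then added for 16 hr at 37 C, followed by MultiTox-Fluor reagent for 60 min at room temperature and fluorescence reading of viable-cell protease signal.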

[10] = MultiTox-Fluor Cytotoxicity Assay - LYMP1-002 - Dead Cells (AID 960); further: nearly all actives have a fitted effect of over 60% in size
Outline: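 Cells were plated, rested 5 hr, then treated with compound dilution series for 16 hr at 37 C. After adding substrate reagent and 60 min at room temperature, dead-cell protease fluorescence gave concentration-response curves fitted by the Hill equation.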

[11] = MultiTox-Fluor Cytotoxicity Assay - LYMP1-003 - Dead Cells (AID 961); further: nearly all actives have a fitted effect of over 70% in size
Outline: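 Dead-cell protease release, detected as bis-AAF-R110 fluorescence at 485/520 nm, was measured in LYMP1-003 cells after 16 h compound treatment at 37 C. AC50 values came from Hill-modeled qHTS curves normalized to DMSO (0%) and 15 uM tetraoctylammonium bromide (100%).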

[12] = MultiTox-Fluor Cytotoxicity Assay - LYMP1-003 - Live Cells (AID 962);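 further: cytotoxic hits lower the live-cell protease signal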
Outline: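 Acute cytotoxicity is scored as a drop in live-cell protease activity in human lymphoblastoid LYMP1-003 cells after 16 hr compound exposure at 37 C. AC50 values come from Hill-equation modelling of concentration-response data.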

[13] = Cell Viability - LYMP1-003 - Assay at 24 hr (AID 963)
Outline: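 Cytotoxicity is scored as a concentration-dependent fall in ATP-linked luciferase signal in human lymphoblastoid LYMP1-003 cells treated 24 hr at 37 C in complete culture medium.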

[14] = Cell Viability - LYMP1-003 - Assay at 40 hr (AID 964); further: series mostly up to about 92 µM; nearly all actives have a fitted effect of over 60% in size
Outline: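 Luminescent ATP signal (CellTiter-Glo) served as the viability read-out after 40 hr compound treatment of human lymphoblastoid LYMP1-003 cells at 37 C. Decreases in ATP were fitted with the Hill equation to give AC50.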

[15] = Cell Viability - LYMP2-003 (AID 965);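 further: cells exposed to compounds for 24 h before reading; nearly all actives have a fitted effect of over 50% in size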
Outline: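 Human lymphoblastoid cells (2500/well) were pre-incubated 5 hr at 37 C, then exposed to compounds over a concentration range for 24 hr at 37 C. Intracellular ATP was read by CellTiter-Glo luminescence; AC50 came from Hill-equation fits.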

[16] = Cell Viability - LYMP2-004 (AID 966); further: nearly all actives have a fitted effect of over 65% in size
Outline: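 qHTS cytotoxicity: human lymphoblastoid line, 24 hr compound treatment, 37 C, complete medium. Viability read as cellular ATP via luciferase luminescence; tetraoctylammonium bromide served as positive control.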

[17] = Cell Viability - LYMP2-005 (AID 967); further: series mostly up to about 92 µM
Outline: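 CellTiter-Glo luminescence (cellular ATP) read-out; LYMP2-005 lymphoblastoid cells, 2500/well, 5 h pre-incubation, then 24 h compound exposure at 37 C in complete medium. Tetraoctylammonium bromide positive control; AC50 by standard Hill fit.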

[18] = Cell Viability - LYMP2-009 (AID 968); further: series mostly up to about 92 µM; nearly all actives have a fitted effect of over 55% in size
[19] = Cell Viability - LYMP2-011 (AID 969); further: nearly all actives have a fitted effect of over 60% in size
Outline: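 In this qHTS cytotoxicity format, compounds are tested across concentrations on human lymphoblastoid cells in complete medium for 24 hours at 37 C. Viability is taken as cellular ATP measured by luciferase luminescence.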

[20] = Cell Viability - LYMP2-013 (AID 970); further: series mostly up to about 92 µM; nearly all actives have a fitted effect of over 55% in size
Outline: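 Cytotoxicity is scored as a concentration-dependent drop in intracellular ATP in human lymphoblastoid cells after 24 hr compound exposure at 37 C. ATP is quantified by luciferase luminescence, and AC50 values come from Hill-equation modeling.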

Measured: outcome

Chain of Pyruvate kinase (Leishmania mexicana) (Q27686 2-499 E452W): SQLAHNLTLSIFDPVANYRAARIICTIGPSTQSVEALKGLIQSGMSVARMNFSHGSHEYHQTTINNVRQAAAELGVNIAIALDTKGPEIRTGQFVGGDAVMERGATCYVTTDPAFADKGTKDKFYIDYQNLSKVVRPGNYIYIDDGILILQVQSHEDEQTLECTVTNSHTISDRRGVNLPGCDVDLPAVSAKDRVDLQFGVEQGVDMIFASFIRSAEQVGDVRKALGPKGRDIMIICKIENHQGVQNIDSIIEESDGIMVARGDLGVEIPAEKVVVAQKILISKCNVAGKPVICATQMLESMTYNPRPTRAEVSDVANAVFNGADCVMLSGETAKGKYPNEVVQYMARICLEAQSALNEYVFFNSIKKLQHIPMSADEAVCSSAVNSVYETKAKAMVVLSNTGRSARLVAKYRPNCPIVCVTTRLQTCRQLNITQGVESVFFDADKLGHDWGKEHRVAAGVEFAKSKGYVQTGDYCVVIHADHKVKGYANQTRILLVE
Chain of Pyruvate kinase PKM (Homo sapiens) (P14618 whole entry, looked up): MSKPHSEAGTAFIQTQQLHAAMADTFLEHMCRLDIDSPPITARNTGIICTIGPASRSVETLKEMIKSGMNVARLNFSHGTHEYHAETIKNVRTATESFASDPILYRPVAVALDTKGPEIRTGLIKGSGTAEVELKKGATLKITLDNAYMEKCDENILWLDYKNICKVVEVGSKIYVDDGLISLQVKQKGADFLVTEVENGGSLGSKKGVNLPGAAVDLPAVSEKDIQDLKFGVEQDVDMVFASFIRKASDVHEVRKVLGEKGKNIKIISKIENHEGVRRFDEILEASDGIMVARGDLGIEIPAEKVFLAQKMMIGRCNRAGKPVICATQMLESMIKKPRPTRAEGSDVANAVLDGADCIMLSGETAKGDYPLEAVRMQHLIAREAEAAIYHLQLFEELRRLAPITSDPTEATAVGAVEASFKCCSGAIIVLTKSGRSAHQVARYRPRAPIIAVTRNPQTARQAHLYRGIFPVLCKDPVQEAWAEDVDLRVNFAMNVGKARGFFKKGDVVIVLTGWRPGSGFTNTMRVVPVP
Chain of Muscarinic acetylcholine receptor M1 (Rattus norvegicus) (P08482 whole entry, looked up): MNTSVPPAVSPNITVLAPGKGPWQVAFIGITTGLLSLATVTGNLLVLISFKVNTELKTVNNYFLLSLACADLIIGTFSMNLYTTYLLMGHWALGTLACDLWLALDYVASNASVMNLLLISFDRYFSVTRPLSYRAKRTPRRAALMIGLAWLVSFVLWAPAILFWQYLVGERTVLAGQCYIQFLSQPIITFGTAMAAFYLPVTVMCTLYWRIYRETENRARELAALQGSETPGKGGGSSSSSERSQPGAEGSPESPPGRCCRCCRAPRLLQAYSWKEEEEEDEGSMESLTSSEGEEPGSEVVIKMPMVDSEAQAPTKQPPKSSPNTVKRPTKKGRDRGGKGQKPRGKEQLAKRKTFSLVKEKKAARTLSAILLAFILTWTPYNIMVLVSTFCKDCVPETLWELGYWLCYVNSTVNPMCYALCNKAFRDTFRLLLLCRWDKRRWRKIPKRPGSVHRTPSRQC

COc1ccc2c(c1OC)C(=O)OC2[C@H]1c2c(cc3c(c2OC)OCO3)CCN1C (some centres not stated)
inactive: [1] | [2] | [3]

CN(C)CC[C@H](c1ccc(Cl)cc1)c1ccccn1
inactive: [1] | [3] | [4]

Cc1cc(O)c2c(c1)C(=O)c1cccc(O)c1C2=O
inactive: [5] | [6] | [7] | [8] | [9] | [10] | [11] | [12] | [13] | [14] | [15] | [16] | [17] | [18] | [19] | [20]
